Consider 110 molecules from ChEMBL document CHEMBL3988442, “University of Dundee, Small-Polar-MMV Screening Library” (2021).

SMILES strings stand for the structures. The campaign covered roughly 48,000 compounds. About 13,000 (27%) showed an effect of 50% or more. This is one part of the list.

In this assay the test system is Wolbachia pipientis. The assay can be described thus: Anti-Wolbachia Cell-Based Screen. Further details: scale not given: in the data most compounds retested in dose-response had high values. The settings on record: 5 µM. The format is functional.
Consider `CN(Cc1cnn(C)c1)C(=O)NC1CCC(O)CC1` (stereo not given), for which the “Percent Effect” value was 16.63%. For `CS(=O)(=O)NCC1CCCCN1C(=O)c1ccsc1` (stereo not given) the value was -1.868%; for `CNC(=O)c1ccc(OC)c(NCc2noc(-c3ccsc3)n2)c1`, -18.11%. The result for `CC(C)NC(=O)[C@H]1C[C@@H]2[C@@H](C1)OCCN2Cc1ccco1.O=C(O)C(F)(F)F` reads 1.513%; that for `CC(C)c1nnc2ccc(N3CCC(C(N)=O)CC3)nn12`, 13.6%.

For the molecule `CN1CCN(C2CCN(C(C(N)=O)c3ccccc3)CC2)C1=O` (stereo not given), the “Percent Effect” value is reported as -3.145%.

Consider `Cc1cc(CN2CCC(C3CCN(CCc4ccccc4)CC3)C2)[nH]n1` (stereo not given), for which the “Percent Effect” value is given as -2.584%. Take `Cn1cc(C(=O)NCCC(=O)N2CCCCC2)c(-c2cccnc2)n1`: the “Percent Effect” value stood at -19.31%. As to `COC(=O)c1cc2c(OC)c(OC)c(OC)cc2[nH]1`, the “Percent Effect” value amounted to 120.2%. With `CNC(=O)c1cnn2c(C3CCCN3)ccnc12` (stereo not given), the “Percent Effect” value came out at 113.8%. As to `CN(Cc1ccco1)C(=O)Nc1ccc(=O)n(C)c1`, the “Percent Effect” value is given as 2.905%. The result for `CCS(=O)(=O)N1C[C@@H](c2ccccc2)[C@@]2(CCNC2=O)C1` reads 107.9%. With `Cc1nn(C)c2nc(N3CCC(C(O)c4ccccn4)CC3)sc12` (stereo not given), the “Percent Effect” value is reported as -0.6588%. For `O=C1C(N2CCN(c3ccc(O)cc3)CC2)CCN1C1CCOCC1` (stereo not given) the value was -11.86%; for `Cc1cc(-c2cnc(N3CCCC(C)C3)nc2-c2cccnc2C)on1.Cl` (stereo not given), -3.482%. The result for `Cc1ccc(-c2nnc(CN3CCOC(Cn4cccn4)C3)o2)cc1` (stereo not given) reads -8.169%; that for `O=C(N1CCCCC1)N1CCN(CC(O)c2ccc(F)cc2)CC1` (stereo not given), -12.83%; that for `CN(Cc1cccnc1)C1CC2(CCN(C(=O)c3cscn3)CC2)C1`, -13.69%. The result for `NC(=O)CN1CCC(c2csc(Nc3cnccn3)n2)CC1` reads 117.3%; that for `Cc1cnn(CC2CN(c3ncnc4ccccc34)CCO2)c1` (stereo not given), -26.67%; that for `CC(=O)Nc1nc(C(=O)NCCOc2ccc(C)cc2)cs1`, -6.104%.

As for `CC(C)N(CCSc1ncnc2[nH]ncc12)C(C)C`, the “Percent Effect” value is -23.68%. The result for `CC(C)N1CC(C(=O)N2CCc3c(nc(CC4CC4)[nH]c3=O)C2)CC1=O` (stereo not given) reads -6.23%; that for `Cc1cc(CN2CCC(c3ccnn3CCO)CC2)no1`, -5.622%; that for `COc1ccc(C(=O)Nc2cccc(C(N)=O)c2)c(OC)n1`, 132%. As to `O=C1CN(Cc2nnc(-c3ccc(Br)o3)o2)CCN1`, the “Percent Effect” value is listed as -7.381%. In the case of `CC(CCc1ccccc1)CC(=O)NC1CCN(CC(N)=O)CC1` (stereo not given), the “Percent Effect” value came out at -10.07%. For `Cc1nc(Cn2cc(I)cc(C)c2=O)oc1C`, the “Percent Effect” value was 3.254%. Consider `CC(C)(C)OC(=O)N1CC(=O)N(Cc2ccco2)CC(O)C1` (stereo not given), for which the “Percent Effect” value came out at 112.7%. Consider `CCN1CCCC1CNCc1cc2cc(C)c(C)cc2[nH]c1=O` (stereo not given), for which the “Percent Effect” value stood at 108.5%.

In the case of `Cn1c2ccc(F)cc2c2ncn(CCN3CCOCC3)c(=O)c21`, the “Percent Effect” value amounted to 129.5%.

`NC(=O)COc1ccc(CNC(=O)CN2CCc3ccccc32)cc1`: the “Percent Effect” value was -10.38%. Consider `CN(C)CCN1C(=O)CCC12CCCN(C(=O)c1ccncc1F)C2.O=C(O)C(F)(F)F` (stereo not given), for which the “Percent Effect” value was 122.1%. Consider `O=C(c1cc[nH]n1)N(Cc1ccc(F)cc1)CC1CC1`, for which the “Percent Effect” value was -5.824%.

With `O=C(c1nc2c(s1)CCCN2C(=O)C1CC1)N1CCCC1`, the “Percent Effect” value is 12.54%. The result for `CCOc1ncnc2c1CCN(C(=O)CN(C)C)CC2.O=C(O)C(F)(F)F` reads -0.06996%; that for `N#Cc1ccsc1NC(=O)CN1CCn2c(nnc2C2CC2)C1`, 118.5%; that for `CC(C)c1nnc(N2C[C@@H]3CC[C@H](C2)N(CC2CCC2)C3)s1`, 78.31%.

On to `COC(=O)C(O)C1CCN(CCc2ccncc2)CC1` (stereo not given), for which the “Percent Effect” value is listed as -5.946%. As to `COC(C(=O)N1CCN(c2cccc(Cl)c2)C(=O)C1)c1ccccc1` (stereo not given), the “Percent Effect” value was -8.872%. For `CC(CC(=O)NS(=O)(=O)c1ccc2c(c1)OCCO2)c1ccc(F)cc1` (stereo not given) the value was -2.674%; for `Cc1ccc2nc(C(=O)N3CCNC(=O)C3c3cccc(F)c3)cn2c1` (stereo not given), -1.772%; for `CC(C)(C(=O)NCCC(=O)O)c1cccc(Br)c1`, -20.92%. In the case of `COC(=O)CNC(=O)N1CCC2(CC1)CC(c1ccccc1)CN(C)C2` (stereo not given), the “Percent Effect” value turned out to be -8.809%. `Cc1csc([C@@H]2C[C@@H]3CCN(C(=O)c4cccn4C)C[C@H]3O2)n1`: the “Percent Effect” value was -10.26%. Turning to `Cc1ccc(-c2ccnc(N(C)CC3CCCN3C)n2)c(C)n1` (stereo not given), the “Percent Effect” value is reported as 123%.

Take `Cc1noc(C)c1C(=O)N1CCC2(CC(N(C)c3ccncn3)C2)C1` (stereo not given): the “Percent Effect” value turned out to be 121.5%. For `CC(=O)N1CCCC(c2cccc(-n3ccnc3)n2)C1` (stereo not given) the value was 108.7%. For `O=C(Cn1ccc2sccc2c1=O)NCc1ccc2c(c1)OCO2` the value was 0.2723%; for `O=C(O)C(F)(F)F.c1cc(CN2CCC3(CCOCC3COCC3CC3)CC2)co1` (stereo not given), -40.89%.

For `COCc1cc(NCc2cc(F)ccc2F)n2nccc2n1`, the “Percent Effect” value is reported as 7.154%.

As to `CS(=O)(=O)c1nccn1CCOc1ccccc1F`, the “Percent Effect” value is recorded as 21.64%.

For the molecule `CC(C)CN1CC2(CCN(C(=O)C(O)c3ccccc3Cl)CC2)CC1=O` (stereo not given), the “Percent Effect” value is recorded as -2.667%. Turning to `CN(C)c1nc(CNC(=O)Nc2cccc([S+](C)[O-])c2)cs1` (stereo not given), the “Percent Effect” value worked out at 95.39%.

As to `CN(CC(=O)NS(=O)(=O)c1ccc(F)cc1)Cc1ccccc1`, the “Percent Effect” value is -17.38%. For `O=C1NCCN(CC2CCCCC2)C1CC(=O)N1CCc2n[nH]cc2C1` (stereo not given) the value was -15.6%. The result for `COCc1nc(CNC2CCSC2)no1` (stereo not given) reads -14.23%; that for `CS(=O)(=O)NCc1cc2n(n1)CCCN(Cc1cccc(C#N)c1)C2`, 3.455%. In the case of `Cc1cccc(CN(Cn2nc(C)c3c(C)onc3c2=O)C2CC2)c1`, the “Percent Effect” value is -8.073%.

`COc1c(CNC2(c3ccc(Cl)cc3)CCC2)c(C)nn1C`: the “Percent Effect” value is -12.89%. For `Cc1nccn1CCC1CCCCN1Cc1ccc(N(C)C)nc1` (stereo not given) the value was 13.8%. For `CCCC1(CO)CCCN(C(=O)CCCn2nc(C)cc2C)C1` (stereo not given) the value was 0.5939%; for `Cc1noc(C)c1S(=O)(=O)N(C)Cc1nn(C)c(Cl)c1Cl`, -15.6%. For the molecule `CCCc1nc(C)c(C(=O)NCCN2CCCCC2)s1`, the “Percent Effect” value is reported as 125.3%. The result for `Cc1csc(C2CCCCN2C(=O)COCc2nc(C)no2)n1` (stereo not given) reads -7.815%; that for `Cc1cc(-c2cnc(NC3CCCC3)nc2-c2ccc(C)o2)on1`, 122.4%; that for `O=C(Cc1csc(-c2ccco2)n1)N1CCN(c2cnccn2)CC1`, 16.12%.

Turning to `CCc1cnc2c(c1Nc1ccc(C)c(F)c1)c(=O)n(C)c(=O)n2C`, the “Percent Effect” value was 84.08%.

As for `COCCn1c(=O)n(Cc2cccc(F)c2F)c2cc(C(=O)O)ccc21`, the “Percent Effect” value amounted to -6.581%.

`COc1cccc(-c2n[nH]c3c2CN(C(=O)c2cc(C)n(C)n2)CC3)c1`: the “Percent Effect” value is on record as -0.6407%. The result for `NC(=O)N1CCCN(C2CCCCc3ccccc32)CC1` (stereo not given) reads -4.011%; that for `CC(C)(C)c1cc(C[C@H]2CNCC[C@H]2CC(=O)N2CCCCC2)no1`, 3.52%. As for `COc1c(C2CCCN2C(=O)c2cccc(C)n2)c(C)nn1C` (stereo not given), the “Percent Effect” value is on record as 93.53%. Turning to `O=C(O)C1(Cc2cc(-c3ccc(F)cc3F)no2)CCOCC1`, the “Percent Effect” value is listed as -11.85%. The result for `CC(Cn1cncn1)NC(=O)Nc1ccc(COC2CCCC2)cc1` (stereo not given) reads -11.48%; that for `CCn1ncc(-c2cc(C(F)F)n3nc(CCC(=O)O)nc3n2)c1C`, 94.49%. The result for `Cc1nc(Nc2ccc(Cl)cn2)sc1C(=O)NC(C)C` reads 4.933%; that for `COc1ccc(OCc2cc(C(=O)N3C[C@@H](C)O[C@@H](C)C3)n[nH]2)c(Cl)c1`, -0.1203%. For `Cc1ccsc1[C@@H]1CCN(C(=O)CCc2cc(O)no2)C[C@H]1O` the value was 2.962%; for `CC(C)CN1CCN(C(=O)c2cc(=O)c3ccccc3[nH]2)CC1`, -0.8051%. As for `O=C(Nc1ccc(Cn2cccn2)cc1)N1CCC(CO)CC1`, the “Percent Effect” value is given as 5.025%.

`Nc1cc(-c2c[nH]nc2C2CCCN2CCCc2ccccc2)ccn1` (stereo not given): the “Percent Effect” value worked out at 114.8%.

On to `CCn1cnnc1CNC(=O)N(C)Cc1ccc2c(c1)OCCO2`, for which the “Percent Effect” value turned out to be 2.42%. For `CCc1nc(CC(=O)N2CCC(C(=O)N3CCCCC3)CC2)cs1` the value was 9.16%. The result for `CN(C(=O)c1cc(Cl)c[nH]1)C1CCN(c2ccccn2)CC1` reads -4.084%; that for `CC(C)CNC(=O)c1cc(Br)c2c(c1)OCCO2`, -6.005%. On to `COc1cc2c(nn1)CCN(Cc1noc(CC(C)C)n1)C2`, for which the “Percent Effect” value is on record as -12.11%. For `Cc1cccc(C(C(=O)NC(C)(C)CN2CCOCC2)N(C)C)c1` (stereo not given) the value was 112.8%. The result for `CCn1cc(NC(=O)c2cccc(OCC(F)(F)F)n2)cn1` reads 10.55%; that for `Cc1cc2n(n1)CC(CNCc1ccc(OCC3CC3)nc1)CN2` (stereo not given), 93.19%; that for `O=C(NCc1ccc2nonc2c1)C1CCN(C(=O)C2CCC2)CC1`, 6.946%. Regarding `CN(Cc1cc(=O)c(O)co1)C1CCCN(c2ccccc2)C1` (stereo not given), the “Percent Effect” value was -2.476%. The result for `O=C(NCCc1ccccn1)NC1CCN(c2ncccn2)CC1` reads 4.674%; that for `O=C(c1cc(C2CC2)[nH]n1)N1CCN(c2nccs2)CC1`, -6.646%; that for `CCc1nc(CN2CCCN(C(=O)c3cnc[nH]3)CC2)cs1`, -9.99%.

Turning to `CNc1nc(C(=O)N2CCN(c3ccc(Cl)c(Cl)c3)CC2)cs1`, the “Percent Effect” value was determined as 91.42%. Regarding `COc1ccc(CNC(Cc2ccsc2)c2ccc(C)cn2)cc1OC.Cl` (stereo not given), the “Percent Effect” value is listed as 112.1%.

For the molecule `Cc1ccc(CNC(=O)CN2CCCC(Cn3cncn3)C2)s1` (stereo not given), the “Percent Effect” value is reported as 2.763%.

As to `Cn1ccc(C(=O)N2CCCC(CNS(C)(=O)=O)C2)cc1=O` (stereo not given), the “Percent Effect” value was -3.744%. For `CN1CCN(C(=O)c2csnn2)c2ccccc21` the value was 10.7%.

For `COc1cccc(CNc2nc(C)cc(C)n2)c1OC`, the “Percent Effect” value was 34.66%. As to `CC(C)(C)C(=O)N1C[C@H](c2ccsc2)[C@H]2CN(C3CCCC3)CC[C@H]21.Cl`, the “Percent Effect” value is 191.9%. The result for `CN1CC(c2ccccc2)CC12CCN(C(=O)c1c(Cl)cnn1C)CC2` (stereo not given) reads 11%; that for `CC(=O)N1CC2(CCCN(Cc3ccc(Cl)cc3)C2)Cc2ccccc21` (stereo not given), 131.8%. For `CSc1ccsc1C(=O)NC(C)c1ccc2c(c1)CCC(=O)N2` (stereo not given) the value was -17.83%. As for `CCCc1cc(NC(=O)c2cc(N3CCNC3=O)c(F)cc2F)n[nH]1`, the “Percent Effect” value was -4.311%.

Consider `CCn1ccnc1CNC1CC(=O)N(CCc2cccc(Cl)c2)C1` (stereo not given), for which the “Percent Effect” value is listed as 120.9%.

In the case of `O=C(C1CCC1)N1CCO[C@H]2[C@H](OCCCn3cccn3)CC[C@@H]21.O=C(O)C(F)(F)F`, the “Percent Effect” value was determined as 102.2%.

Regarding `C[C@@H]1CN(Cc2nc(C(N)=O)no2)CC[C@@]1(O)C1CC1`, the “Percent Effect” value was 3.604%. The result for `CS(=O)(=O)CCN1CC(c2ccccc2)(c2ccccc2)CCC1=O` reads -17.1%.
